# Where “and” joins values, the source holds several entries; their conditions need not be identical. Equal values may be shown once. Where a name gives a salt, the structure may show the parent alone.
# What was measured:
# Test in all cases: cell viability relative to vehicle control; higher = less cytotoxic
# Conditions in all cases: 10 µM
# K562 = tested on: K562
# Summary of the method: (§1)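 CRISPR-edited SRSF2 P95 mutant and isogenic wild-type clones of four leukaemia lines were screened against Selleck bioactive, kinase and epigenetic probe libraries, with identity-inconsistent compounds removed. Compounds were acoustically dispensed into 384-well plates at a single 10 µM dose, with 2000 cells in 50 µL medium per well. After 48 h, supernatant was removed and CellTiter-Glo luminescence was read. Viability was expressed as percent of the on-plate DMSO vehicle control, analysed in Genedata Screener.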
# MARIMO = tested on: MARIMO
# Summary of the method: as §1
# MOLM14 = tested on: MOLM14
# Summary of the method: as §1
# OCI-AML2 = tested on: OCI-AML2
# Summary of the method: as §1
Structure (SMILES),cell viability (K562; SRSF2 genotype: SRSF2 P95H/wt),cell viability (K562; SRSF2 genotype: SRSF2 wt/wt),cell viability (MARIMO; SRSF2 genotype: SRSF2 P95H/wt),cell viability (MARIMO; SRSF2 genotype: SRSF2 wt/wt),cell viability (MOLM14; SRSF2 genotype: SRSF2 P95H/wt),cell viability (MOLM14; SRSF2 genotype: SRSF2 wt/wt),cell viability (OCI-AML2; SRSF2 genotype: P95H/wt),cell viability (OCI-AML2; SRSF2 genotype: wt/wt)
COC(=O)C1=CO[C@@H](O[C@@H]2O[C@H](CO)[C@@H](O)[C@H](O)[C@H]2O)[C@@H]2C(CO)=CC[C@H]12 [Geniposide],98.8% and 85.3%,87.9%,84.1%,100%,94.9%,92.3%,99.6%,89.8%
O=c1[nH]c(=S)[nH]c2nc(-c3ccccc3)c(-c3ccccc3)nc12,97.9% and 90.8%,92%,103%,105%,92.8%,97.4%,98.9%,98.3%
NC[C@H](O)c1ccc(O)c(O)c1 [Noradrenaline bitartrate monohydrate (Levoph],86.5% and 94.4%,98.2%,92.6%,94.3%,85.7%,93.7%,96.7%,103%
O=c1c(-c2ccc(O[C@@H]3O[C@H](CO)[C@@H](O)[C@H](O)[C@H]3O)cc2)coc2cc(O)cc(O)c12 [Sophoricoside],104% and 106%,116%,106%,103%,100%,104%,109%,105%
NCCc1c[nH]cn1 [Histamine],96.1% and 97.6%,91.1%,84%,93%,56%,63.6%,81.6%,82.4%
CCOC(=O)C1=C(C)NC(=S)NC1c1cccc(O)c1 (stereo not given) [Monastrol],106% and 97.8%,103%,103%,99.4%,105%,103%,101%,102%
O=C(/C=C/n1cnc(-c2cc(C(F)(F)F)cc(C(F)(F)F)c2)n1)N1CC(F)(F)C1,27.6% and 15.9%,11.8%,35.7%,36.6%,2.44%,1.55%,1.41%,2.6%
Cc1ccc(N(CC2=NCCN2)c2cccc(O)c2)cc1 [Phentolamine Mesylate],93% and 101%,92.5%,90.3%,95.2%,102%,103%,102%,86.7%
COc1c(-c2ccc3cc(NS(C)(=O)=O)ccc3c2)cc(-n2ccc(=O)[nH]c2=O)cc1C(C)(C)C [S5402 Dasabuvir(ABT-333).cdx],84% and 86.8%,80.6%,82%,89.6%,88.3%,97.3%,90.5%,90.5%
CN1CCC[C@H]1c1cccnc1 [nicotine ditartrate],101% and 97.3%,97.6%,105%,117%,99.1%,101%,95.6%,106%

# — the supplement of paper PMC10981050
